# Compound activity from PubChem BioAssay.
# D1 PAM = Potentiators of Human D1 Dopamine Receptor: qHTS. D(1A) dopamine receptor (Homo sapiens), P21728. HEK293 TREx D1 cells, calcium flux, dopamine EC20 potentiation. potentiation, % at 10 µM. 0.036% of 360,000 active; in the data active = potentiation above about 30%; also: 0% is about no effect
# Target sequence (P21728 whole entry, looked up): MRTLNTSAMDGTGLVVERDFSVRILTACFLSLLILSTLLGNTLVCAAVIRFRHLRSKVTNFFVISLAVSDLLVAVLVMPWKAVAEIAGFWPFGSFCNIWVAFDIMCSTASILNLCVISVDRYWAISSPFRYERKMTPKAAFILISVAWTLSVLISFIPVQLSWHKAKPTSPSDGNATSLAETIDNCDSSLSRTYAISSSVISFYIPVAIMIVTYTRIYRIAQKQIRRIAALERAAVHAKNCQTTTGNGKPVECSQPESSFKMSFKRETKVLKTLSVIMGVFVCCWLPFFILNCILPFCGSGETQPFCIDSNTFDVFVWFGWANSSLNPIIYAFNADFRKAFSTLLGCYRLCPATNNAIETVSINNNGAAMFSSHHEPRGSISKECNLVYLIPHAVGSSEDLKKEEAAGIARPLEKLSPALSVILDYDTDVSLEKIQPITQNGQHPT
# Glioma ERSR ind = qHTS for Inducers of the Endoplasmic Reticulum Stress Response (ERSR) in Human Glioma: qHTS. U87-MG GRP78 promoter luciferase reporter, 16 h. Potency, µM, without a hit: at the highest dose activation, most hits filed as activators. 0.02% of 420,000 active. AID 602332, 2012; active = well fitted activation curve with a large enough effect; also: potency is read from the fitted curve at half-maximal effect; series mostly up to about 76 µM; % of control where 0% means no effect; nearly all actives have a fitted effect of over 35% in size
#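 Stably transfected U87-MG human glioma cells carrying a GRP78-based luminescent sensor were seeded at 1000 cells/well, pin-dosed with compounds and incubated 16 h. Luciferase reagent was then added, and end-point luminescence was read after 10 min at room temperature.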
# D1 agonist = Allosteric Agonists of the Human D1 Dopamine Receptor: qHTS; D(1A) dopamine receptor (Homo sapiens), P21728; HEK293 T-REx D1 cells, calcium flux, agonist mode; activation, % at 2 µM; 1% of 360,000 active; also: 0% is about no effect
#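 Tetracycline-induced HEK293 TREx D1 cells, force-coupled to calcium signalling, were dye-loaded with a no-wash calcium kit. Compound was pin-added after a 10 s baseline. Fluorescence was read kinetically at 1 cycle/s for 180 s, with calcium rises flagged as agonism.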
# D1 antag = Antagonist of Human D 1 Dopamine Receptor: qHTS; HEK293 TREx D1 cells, calcium flux, dopamine EC80; stronger effect = lower value; activity change, negative = inhibition, % at 10 µM; 3.2% of 360,000 active; AID 504652, 2011; in the data active = activity change below about -30%; also: % is scaled to controls: 0 for no effect and ±100 for the full control effect
#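 Compound effects on dopamine-evoked calcium signalling were measured in tetracycline-induced HEK293 Trex D1 cells. Dopamine at EC80 followed a 180 s compound pre-read, and fluorescence was tracked kinetically for 180 s more.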
# TRHR PAM = qHTS for Small Molecule Agonists and Allosteric Enhancers of Human TRH Receptor: Primary Screen for Enhancers; Thyrotropin-releasing hormone receptor (Homo sapiens), P34981; TRHR cells, fluo-8 calcium fluorescence, EC20 TRH enhancement; enhancement, % at 2 µM; 0.66% of 360,000 active; AID 493056, 2011; in the data active = enhancement above about 30%; also: 0% is about no effect
#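 TRHR-expressing cells loaded with fluo-8 calcium dye were read kinetically (ex 480/em 530) during compound addition, then stimulated with an EC20 of TRH (10 nM final). Enhancement of the Gq-mediated intracellular calcium response was scored.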
# TRHR agonist = qHTS for Small Molecule Agonists and Allosteric Enhancers of Human TRH Receptor: Primary Screen for Agonists; 0.18% of 360,000 active; TRHR cells, calcium flux fluo-8, FDSS agonist mode; activation, % at 2 µM; AID 493084, 2011; also: 0% is about no effect
#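 Agonist-mode FDSS calcium read (Ex 480/Em 530, 1 s cycles) in 1536-well TRHR cells with fluo-8 dye, after 10-cycle baseline and 23 nL compound addition; TRH at EC20 (10 nM final) added afterwards for the enhancer phase.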
# * hit, by the source's call; nt = no result given; ! = a repeat was not active. Shown are actives, neighbours in structure and some others; about 4% of the full set was active somewhere. Rule as the data show it, unless noted: active = activation above about 30%; inactive = the rest.
SMILES,D1 PAM,Glioma ERSR ind,D1 agonist,D1 antag,TRHR PAM,TRHR agonist
CNS(=O)(=O)c1cccc(C(=O)NCC(c2ccco2)N(C)C)c1 (stereo unspecified),1,-3%,0,-35*,-11,0
O=C(/C=C/c1cccs1)Nc1nc(-c2ccccc2)cs1,-10,4%,1,-36*,-1,0
Oc1ccc(N=Nc2n[nH]c(-c3ccccc3)n2)cc1,1,-3%,0,0,8,0
COc1ccccc1N1CCN(CC(O)COCc2cccs2)CC1 (stereo unspecified),1,-3%,7,-37*,-4,0
C[N+](C)(C)CCOc1ccc([N+](=O)[O-])cc1,0,15%,3,-31*,-1,0
COc1ccc(NCc2cc3cc4c(cc3n(CC(=O)Nc3cc(C)cc(C)c3)c2=O)OCO4)cc1,-2,-2%,12,9,1,10
COc1ccc(NC(=O)CSc2nncs2)cc1S(N)(=O)=O,-2,0%,4,-32*,1,1
Cc1cc(N2CCN(S(=O)(=O)c3ccc4c(c3)OCCO4)CC2)n2ncnc2n1,-4,-3%,10,-46*,-3,0
CCN(CCCNc1ncnc2nc[nH]c12)c1cccc(C)c1,-10,-3%,8,-36*,-3,0
COc1ccc(-c2nc3n(n2)C(c2ccc(OC)cc2)C(C(=O)Nc2cccnc2)=C(C)N3)cc1 (stereo unspecified),-2,-2%,1,4,2,0
CCCNC(=O)OC[C@@H]1O[C@H](CCON=C(C)C)C=C[C@@H]1Oc1ccc(OC)cc1,nt,-4%,nt,nt,nt,nt
Cc1ccc(SCc2[nH]nc3c2C2(CCSCC2)C(C#N)=C(N)O3)cc1,3,-2%,0,-16,-6,0
O=C(Nc1cccc(N2CCC(NCc3cnn(-c4ccccc4)n3)CC2)c1)c1cccnc1,nt,-5%,nt,nt,nt,nt
COc1ccc(OC)c(C(c2nnnn2CCc2ccccc2)N2CCN(c3ccccc3)CC2)c1 (stereo unspecified),-8,-2%,3,9,-6,23
COc1cccc(C(=O)CC(=O)C(=O)Nc2cc(OC)c(OC)c(OC)c2)c1,-6,nt,0,8,0,1
COc1cc2c(cc1OC)n(CC(=O)c1cccc(Cl)c1)c(=O)n1nc(CCn3nc(C)cc3C)nc21,0,-3%,2,-19,-1,0
CSC1=C(C#N)C(c2ccccc2Cl)C(C(=O)c2cccs2)C(O)(C(F)(F)F)N1 (stereo unspecified),-8,-3%,1,-31*,0,0
CN(C)CCNC(=O)c1ccc2c(c1)NC(=O)c1ccccc1S2,0,-3%,7,14,9,-1
CC(=O)NC(=S)Nc1ccc(S(=O)(=O)N(C)Cc2ccccc2)cc1,-8,-2%,19,-31*,13,-1
Cn1nnnc1SCCNCc1ccc(OCc2ccccc2Cl)cc1,-1,1%,98*,-5,5,-2
Cc1ccc(-n2c(=O)c3sccc3n(CC(=O)NC3CCCC3)c2=O)cc1,nt,-3%,3,12,-1,-1
Cc1ccccc1CC(=O)OCC(=O)Nc1ccc(C)c(S(=O)(=O)N2CCCCC2)c1,nt,-1%,79*,-35*,-2,1
Cc1ccc(S(C)(=O)=O)cc1C(=O)OCC(=O)N(Cc1ccccc1)Cc1ccccc1,-6,-5%,8,-9,-3,0
CN(C)CC(C)(C)CNC(=O)c1cnn(-c2nccc(-c3ccc4c(c3)OCO4)n2)c1-c1ccco1,nt,-4%,nt,nt,nt,nt
Cc1cc(C)nc(/N=C2\NC(=O)CC(C(=O)O)N2c2ccc(Cl)cc2)n1 (stereo unspecified),-9,-2%,-2,-62*,2,0
SMILES,D1 PAM,Glioma ERSR ind,D1 agonist,D1 antag,TRHR PAM,TRHR agonist
Cc1ccc(Cn2ccc(NC(=O)c3nn(C)cc3Cl)n2)cc1,-3,2%,3,-1,0,0
COc1ccccc1-c1nnc(SCC(=O)Nc2ccc(N3CCOCC3)cc2)n1C,5,-2%,0,-36*,2,-1
Cc1ncc2c(c1CNC(=O)c1ccccc1F)CCN(C(=O)c1[nH]c3ccc(Cl)cc3c1C)C2,nt,-4%,nt,nt,nt,nt
CC(=O)NC1CCC(=O)C=C1c1ccccc1 (stereo unspecified),nt,-1%,nt,nt,nt,nt
COCCNC(=O)CSc1nc2ccccc2c(=O)n1CC1CCCO1 (stereo unspecified),-3,-1%,3,-76*,6,0
Cc1ccc(/C(O)=C2\C(=O)C(=O)N(Cc3cccnc3)C2c2ccccc2[N+](=O)[O-])cc1 (stereo unspecified),-3,1%,1,5,7,0
Cc1c(NC(=O)/C=C/c2ccc(S(=O)(=O)N3CCOCC3)cc2)c(=O)n(-c2ccccc2)n1C,-1,-6%,1,-8,34*,0
NCCCN1CCOCC1,-3,-5%,3,1,-3,1
Cc1ccc(NC(=O)c2nc(S(=O)(=O)Cc3ccccc3F)ncc2Cl)cc1,nt,-11%,nt,nt,nt,nt
CO[C@H]1[C@H](NC(=O)c2ccco2)c2ccccc2C12CCN(Cc1cnc(N(C)C)s1)CC2,nt,-4%,nt,nt,nt,nt
CCOc1ccc(-n2c(=O)c3sccc3n(CC(=O)NC3CCCCC3)c2=O)cc1,-2,-5%,1,5,39*,-1
CC(Nc1ccc(S(=O)(=O)N2CCN(C)CC2)cc1[N+](=O)[O-])c1ccccc1 (stereo unspecified),-6,-2%,1,-73*,-6,0
CCOC(=O)c1c(-c2ccccc2)csc1NC(=O)/C(C#N)=C\c1ccc(O)c(OC)c1,nt,-1%,nt,nt,nt,nt
COc1ccc(OCc2cc(C(=O)N(C)Cc3nccn3C)no2)c2ccccc12,-1,-1%,2,-40*,-4,-1
